Test results from PubChem BioAssay AID1986 (Sanford-Burnham Center for Chemical Genomics, 2009).
Out of some 290,000 compounds screened, about 890 (0.31%) were called active. Rule as the data show it: active = inhibition mostly above about 52% (no sharp cut-off); inactive = mostly below about 76%. For the sample, actives were picked, then their nearest neighbours and some compounds at random.

Test: cell-free HIV fusion peptide-binding blockers – biochemical, uHTS, fluorescence dequenching, primary screen (AID 1986)
Settings: 30 min, stronger effect = higher value
[1] = measured here: repeat confirmation average inhibition, at 18.6 µM

Row | Compound | inhibition (at 20 µM) | inhibition [1]
1 | O=C(CCCN1C(=O)/C(=C/c2ccco2)SC1=S)Nc1ccccc1C(=O)O | 67.2% (inactive) | 29.8%
2 | COc1ccccc1S(=O)(=O)Cc1ccc(C(=O)NCc2ccco2)o1 | 1.6% (inactive) | –
3 | Cc1ccc(/C(O)=C2/C(=O)C(=O)N(CC(=O)O)C2c2ccc([N+](=O)[O-])cc2)cc1 (centres undefined) | 3.5% (inactive) | –
4 | COc1cc(/C=N/Nc2nc3ccccc3s2)cc([N+](=O)[O-])c1O | 55.5% (active) | –
5 | COc1ccccc1C(=O)C1CCCN(C(=O)c2cc(CC(C)C)nc(C)n2)C1 (centres undefined) | -0.9% (inactive) | –
6 | COc1ccc(CC(=O)N/N=C/c2ccc(-c3cccc(C(=O)O)c3)o2)cc1OC | 28.8% (inactive) | –
7 | O=C(Nc1nc(-c2ccco2)c(-c2ccco2)s1)C1CCC1 | 63.8% (active) | –
8 | N/C(Cc1cccc2ccccc12)=N\OC(=O)COc1ccccc1 | 2.3% (inactive) | –
9 | CCOC(=O)C1CCN(C(=O)Nc2ccc3nc(-c4ccco4)c(-c4ccco4)nc3c2)CC1 | 68.6% (active) | –
10 | CC(C)c1ccc(N(CC(=O)NCc2ccc(F)cc2)C(=O)c2csnn2)cc1 | -1.1% (inactive) | –
11 | CCOC(=O)c1c(-c2ccccc2)csc1NC(=O)/C(C#N)=C/c1ccc(O)c(OC)c1 | 78.2% (active) | 53.4%
12 | CCOC(=O)/C(=C\C=C1/Sc2ccccc2N1CC)C(C)=O | 150% (inactive) | –
13 | Cc1cc[n+](-c2[nH]c(=O)sc2/C=N/NC([S-])=Nc2ccccc2)cc1C | 36% (inactive) | –
14 | O=C(O)c1ccc(/C=N/NC(=O)c2cc(-c3ccc4c5c(cccc35)CC4)n[nH]2)cc1 | 61.2% (inactive) | 7%
15 | N#C/C(=C/c1ccc(N2CCCCC2)o1)C(=O)NCCc1c[nH]c2ccccc12 | 11.8% (inactive) | –
16 | Cc1ccc(S(=O)(=O)Nc2nc3ccccc3nc2Nc2cccc(S(=O)(=O)N3CCCC3)c2)cc1 | 72.4% (active) | –
17 | COc1ccc(C(=O)NNC(=O)Cc2ccc(Cl)cc2)cc1 | 0.6% (inactive) | –
18 | COc1ccc(-c2nn(-c3ccccc3)cc2C(=O)N/N=C/c2ccc([N+](=O)[O-])o2)cc1 | 55.9% (inactive) | 0.9%
19 | CCC(=O)Nc1cc(Cl)ccc1C(=O)O | -0.2% (inactive) | –
20 | N#C/C(=C\c1ccco1)C(=O)Nc1cccc2ncccc12 | 1.5% (inactive) | –
21 | Cc1nc2ccc(S(=O)(=O)Nc3cc(-c4nc5cccnc5s4)ccc3C)cc2s1 | 3.9% (inactive) | –
22 | COC(=O)c1ccc(C(=S)NCC2(N(C)C)CCCCC2)cc1 | -0.5% (inactive) | –
23 | O=C(c1nc2ccccn2c1CNCC1OCCc2ccccc21)N1CCOCC1 (centres undefined) | -0.8% (inactive) | –
24 | O=C(CSc1nc(O)cc(=O)[nH]1)N1c2ccccc2Sc2ccccc21 | 2.6% (inactive) | –
25 | O=C(O)c1ccccc1NS(=O)(=O)c1cccc(-n2sc3ccccc3c2=O)c1 | 54.9% (active) | –
26 | CN1CCN(c2ccc(NC(=O)CSc3nnnn3-c3ccccc3F)cc2)CC1 | -0.3% (inactive) | –

Row | Compound | inhibition (at 20 µM) | inhibition [1]
27 | O=C(/C=C/c1cc([N+](=O)[O-])ccc1OC(F)F)Nc1cccc2ccccc12 | 1.3% (inactive) | –
28 | CC1C/C(=C/c2ccco2)C(=O)/C(=C/c2ccco2)C1 (centres undefined) | 61.3% (active) | –
29 | N#CC1=C(N)C(C#N)(C#N)C2(CCC3(CC2)OCCO3)C2CC3(CC=C12)OCCO3 (centres undefined) | 5.6% (inactive) | –
30 | Cc1cccc(CN2CCN(c3nc4nonc4nc3NC3CC3)CC2)c1 | 6.4% (inactive) | –
31 | Cc1cccc(C)c1Nc1nnc(SCC(=O)c2ccc3c(c2)NC(=O)CO3)s1 | 0.2% (inactive) | –
32 | Cc1cc(S(=O)(=O)N2CCCC2)c(C)s1 | -1.2% (inactive) | –
33 | COC(=O)c1ccc2c(c1)C(C)(C)C(/C=C/c1ccc(OC)c(OC)c1OC)=[N+]2C | 10.3% (inactive) | –
34 | S=C(NCCc1ccccc1)NC1CC2CCC(C1)N2Cc1ccccc1 (centres undefined) | -0.5% (inactive) | –
35 | C#CCSc1nc(-c2ccccc2)cc(C(F)(F)F)c1C#N | -0.2% (inactive) | –
36 | O=C(NCCCCc1ccccc1)C1CCCC1 | -0.4% (inactive) | –
37 | CCOc1ccc(N2C(=O)C3Sc4[nH]c(=O)sc4C(c4ccc(OC)c(OC)c4)C3C2=O)cc1 (centres undefined) | 15.2% (inactive) | –
38 | COc1ccccc1NC(=O)/C(C#N)=C/C=C/c1ccco1 | 24.1% (inactive) | –
39 | CN(C)c1cccc2c(C=C(C#N)C#N)ccc(N(C)C)c12 | 89.8% (active) | –
40 | O=C(O)/C=C/C(=O)N(CC1CCCO1)C1CC(=O)N(c2c(Cl)cccc2Cl)C1=O (centres undefined) | 7.8% (inactive) | –
41 | O=C(O)c1ccccc1-c1ccc(/C=C2\SC(=O)N(c3ccccc3)C2=O)o1 | 11% (inactive) | –
42 | Cn1c(CCN2CCCCC2)nc2cc(NC(=O)NC3CCCCC3)ccc21 | 53.5% (inactive) | 1.9%
43 | Cc1ccccc1NC(=O)CN1C(=O)S/C(=C\c2cccn2-c2cccc(C(=O)O)c2)C1=O | -1.1% (inactive) | –
44 | Cc1cc(/C=C2\SC(=S)N(Cc3ccco3)C2=O)c(C)n1-c1cccnc1 | 53.6% (active) | 94.4%
45 | O=C(Nc1cccc(NC(=O)c2ccc([N+](=O)[O-])o2)c1)c1ccco1 | 0.6% (inactive) | –
46 | O=C(N/N=C/c1ccc([N+](=O)[O-])o1)c1cn(-c2ccccc2)nc1-c1ccccc1 | 65.8% (inactive) | -1.2%
47 | CCN(CC)CCCC(C)Nc1c2ccc(Cl)cc2nc2ccc(OC)cc12 (centres undefined) | 62.2% (active) | –
48 | COC(=O)c1cc(C(=O)c2ccc(Cl)cc2)n2c(=O)/c(=C\N(C)C)sc12 | 97.1% (active) | 68.7%
49 | O=C(Nc1cccc(OCC(=O)N2CCOCC2)c1)c1ccc(C(F)(F)F)cc1 | 1.4% (inactive) | –
50 | O=C(NC1CC1)C1CCN(C2CCN(C(=O)c3c(F)cccc3Cl)CC2)CC1 | 3.8% (inactive) | –
51 | O=C(N=c1ccn(-c2nc3ccccc3nc2NS(=O)(=O)c2ccccc2)cc1)c1ccccc1Cl | 24.6% (inactive) | –
52 | COc1ccccc1NS(=O)(=O)c1ccc(NN=C2CCCCC2)c([N+](=O)[O-])c1 | -1.4% (inactive) | –

Row | Compound | inhibition (at 20 µM) | inhibition [1]
53 | O=C(Nc1cccc(Oc2ccc(C(=O)O)c(C(=O)O)c2)c1)c1ccc(-c2ccccc2)cc1 | 75.5% (active) | –
54 | CC(C)c1ccc(C(=O)NCc2ccc(Cl)cc2)cc1 | -2.4% (inactive) | –
55 | Cc1cc2ncc(C(N)=O)cn2n1 | -1.8% (inactive) | –
56 | O=c1c2c([nH]n1-c1ccccc1)CCSC2 | 3.5% (inactive) | –
57 | N#Cc1c(N)oc(-c2ccco2)c1-c1ccco1 | 2.6% (inactive) | –
58 | CCN1CCN(Cc2c(O)ccc3c2O/C(=C\C=C\c2ccccc2OC)C3=O)CC1 | 149% (inactive) | –
59 | CC(C)C(=O)Nc1ccc([N+](=O)[O-])cc1Br | 1.2% (inactive) | –
60 | COc1ccc(/C=c2\s/c(=C/C(=O)c3ccc(C)cc3)[nH]c2=O)c(OC)c1 | 47.8% (inactive) | –
61 | Cc1onc(-c2ccccc2Cl)c1C(=O)Nc1ccc(Br)cc1 | -0.2% (inactive) | –
62 | O=C1NC(=S)S/C1=C\c1cc2ccccc2nc1N1CCCCC1 | 63.6% (inactive) | 28.2%
63 | CCn1ncc(Cl)c1C(=O)Nc1cc([N+](=O)[O-])ccc1OC | 0.4% (inactive) | –
64 | COc1ccc(OC)c(N=Cc2c(O)c3ccccc3oc2=O)c1 | 37.7% (inactive) | –
65 | CCCCN1C(=O)/C(=C/C=C2\N(C)c3ccccc3C2(C)C)SC1=S | -0.3% (inactive) | –
66 | O/C(=C\c1nc2ccccc2[nH]1)c1cccs1 | 14.3% (inactive) | –
67 | O=C(/C=C/c1ccco1)Nc1cccc(C(=O)Nc2ccccc2C(=O)O)c1 | 58.9% (inactive) | 49.8%
68 | N#CC1=C(N)n2c(s/c(=C\c3cccs3)c2=O)=C(C#N)C1c1cccs1 (centres undefined) | 74.8% (active) | –
69 | CC1=C/C(=C/N(C)C)C(=O)O1 | 5.9% (inactive) | –
70 | O=C(NC(NC(=O)c1ccccc1)c1cccc([N+](=O)[O-])c1)c1ccccc1 | 4.1% (inactive) | –
71 | O=C1CCC/C(=N/NC(=O)c2sc3ccccc3c2Cl)C1 | 81.5% (inactive) | 39.7%
72 | COc1ccc(NC(=O)c2cc(Br)ccc2Cl)c([N+](=O)[O-])c1 | -0.4% (inactive) | –
73 | COc1ccc(/C=N/Nc2nc3ccccc3s2)cc1O | -3.2% (inactive) | –
74 | CC1(C)Cc2c(sc(NC(=S)NC(=O)c3ccccc3)c2C(=O)O)CO1 | 2.8% (inactive) | –
75 | COCCn1c(SCC(=O)N2CCCc3ccccc32)nnc1-c1ccoc1C | -1.1% (inactive) | –
76 | COc1ccc(/C=N/N=C2/NC(=O)C(CC(=O)O)S2)cc1OCc1ccc(Cl)cc1 (centres undefined) | 44% (inactive) | –
77 | CCCN(C(=O)CN1C(=O)NC2(CCCCCC2)C1=O)C1CCS(=O)(=O)C1 (centres undefined) | 0.3% (inactive) | –
78 | CCOC(=O)CC1C(=O)NCCN1c1nc2c(C)cccn2c(=O)c1/C=C1\SC(=S)N(CC(C)C)C1=O (centres undefined) | 117% (active) | –

Row | Compound | inhibition (at 20 µM) | inhibition [1]
79 | CCC1(c2ccccc2)NC(=O)N(CC(=O)Nc2ccc(OC)nc2)C1=O (centres undefined) | 116% (active) | –
80 | COc1cccc(/C=C2\SC(=S)N(C(Cc3ccccc3)C(=O)O)C2=O)c1 (centres undefined) | 30.7% (inactive) | –
81 | O=C(Nc1ccc(O)cc1C(=O)O)c1ccc2c(c1)C(=O)N(Cc1ccco1)C2=O | 24.6% (inactive) | –
82 | COc1ccccc1CNC(=O)C1CCC(CNS(=O)(=O)c2ccc(F)cc2)CC1 (centres undefined) | -1% (inactive) | –
83 | COC(=O)CCc1nc2cc(Cl)ccc2n(Cc2ccccc2)c1=O | 0% (inactive) | –
84 | O=S(=O)(c1ccccc1)N1CCN(c2nnc(-c3ccccc3)c3ccccc23)CC1 | 0% (inactive) | –
85 | CCOc1ccc2nc(NC(=O)CSc3ccccc3)sc2c1 | 2.6% (inactive) | –
86 | CC(C)(C)OC(=O)N1CCC(c2cc(=O)n3[nH]c(-c4ccc(Cl)cc4)cc3n2)CC1 | -1.3% (inactive) | –
87 | CCN(CC)c1ccc(/C=C(/C#N)C(=O)NCc2ccccc2)o1 | 128% (inactive) | –
88 | C=CCN1C=CC(=C/C=C(/C#N)C(=O)OCC)C=C1 | -0.9% (inactive) | –
89 | O=S(=O)(Nc1ccc(-c2csc(-c3ccccc3)n2)cc1)c1ccc(F)cc1 | 0% (inactive) | –
90 | O=C1CN(/N=C/c2ccc([N+](=O)[O-])o2)C(=O)N1 | 146% (inactive) | –
91 | N#C/C(=C/c1ccc(-c2ccc(Br)cc2)o1)C(=O)NC1CCCCC1 | 3.7% (inactive) | –
92 | CCCOc1ccc(-c2nn(-c3ccccc3)cc2/C=C2\SC(=S)N(C3CCS(=O)(=O)C3)C2=O)cc1 (centres undefined) | -1.7% (inactive) | –
93 | O=C(O)c1cc(-c2ccc(/C=c3\sc4nc5ccc(Br)cc5n4c3=O)o2)ccc1Cl | 68.1% (active) | –
94 | COc1ccc(-c2csc(/C(C#N)=C\c3ccc(O)c([N+](=O)[O-])c3)n2)cc1OC | 62.9% (inactive) | 9.1%
95 | O=C(NCc1ccc(OC(F)(F)F)cc1)C1CC(c2cccc(F)c2)=NO1 (centres undefined) | 0.2% (inactive) | –
96 | CCCCOC(=O)c1ccc(N=Nc2c(C)c(C#N)c(O)[nH]c2=O)cc1 | 77.6% (active) | 93.8%
97 | N#C/C(=C\c1ccc(N2CCOCC2)o1)C(=O)NCCc1ccccc1 | 110% (active) | –
98 | COc1ccc(NC(=O)c2ccccc2OCc2c(C)noc2C)cc1OC | 2.3% (inactive) | –
99 | COC(=O)c1ccc2c(c1)C(C)(C)C(/C=C/c1ccc(O)cc1)=[N+]2C | 111% (active) | –
100 | N#CC1(C#N)C(c2ccccc2)OC23CCCCCC2C1(C#N)C(=N)O3 (centres undefined) | 10% (inactive) | –
101 | CCCN1CCN(c2nc(-c3cccs3)nc3ccccc23)CC1 | 0.8% (inactive) | –
